The source of these data is PubChem BioAssay.

Each structure is given as a SMILES string. The source made the active and inactive calls. Unless noted, no rule for the calls is given here.

Assay [1] concerns Wnt5a (protein binding on small-molecule microarray). Nature of the assay: Wnt5a binders on small-molecule microarray, primary screen, biophysical, 635/667 nm fluorescence (AID 1142).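 Also: fluorescence read at 667 nm with signal to noise per printed feature.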 The note with it: 635 nm fluorescence, higher = more signal.
Assay [2] in a line: cell viability in Huh7 cells, primary screen, cytotoxicity control for HCV replication inhibitor project, CellTiter-Glo luminescence, basal, 48 h (AID 1143).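 Also: Huh7 hepatoma cells carrying a hepatitis C replication reporter with no stimulus; test concentration not given here.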 Conditions: Huh7 HCV replicon, higher = more signal, called active from +8 up or from −8 down. On the technique in general: ATP-based viability assays read luminescence as a measure of living cells.
Assay [3] can be described thus: P. aeruginosa biofilm formation inhibitors, primary screen, PAO1 strain, BacTiter-Glo luminescence, LB-PBS (AID 1144). Conditions: 12 h, higher = more signal.
A short description of assay [4]: CREB reporter modulators without forskolin, primary screen, cell-based, PC12, CRE-LacZ reporter, unstimulated (AID 1145). The note with it: no forskolin, luminescence, 4.5 h, higher = more signal, called active from +8 up or from −8 down.
Assay [5] in a line: CREB reporter modulators under forskolin, primary screen, cell-based, PC12, CRE-LacZ reporter, forskolin-stimulated (AID 1146).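 Also: PC12 cells with 6xCRE LacZ reporter stimulated by forskolin 10 µM; beta-galactosidase reporter signal reflecting CREB driven transcription.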 Conditions: luminescence, 4.5 h, higher = more signal, called active from +8 up or from −8 down.
Assay [6] concerns the target Streptavidin (Streptomyces avidinii) (UniProt P22629). Nature of the assay: streptavidin binders on small-molecule microarray, primary screen, artefact control for SMM compound annotation, biophysical, 635/667 nm fluorescence (AID 1147).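 Also: signal reflects streptavidin binding to arrayed compounds as a control protein.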 The note with it: streptavidin binding, higher = more signal.
A short description of assay [7]: small-molecule binders of probe aInhba, primary screen, biochemical, small-molecule microarray, 635/667 nm fluorescence (AID 1148).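 Also: score merges 667nm spot fluorescence with signal-to-noise for antibody binding to printed compounds.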 Conditions: higher = more signal.
For assay [8], the target named is Torsin-1A (Homo sapiens) (UniProt O14656). Nature of the assay: torsin A binders from cell lysate, primary screen, small-molecule microarray, wild-type, 635/667 nm (AID 1149). The note with it: COS7 hTOR1A-WT lysate, 635 nm fluorescence, higher = more signal.
Assay [9] has the same target. Nature of the assay: small-molecule binders of mutant TOR1A in lysate, primary screen, cell lysate, small-molecule microarray, COS7 lysate, 635/667 nm fluorescence (AID 1150).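 Also: score pools 667 nm emission and signal to noise measuring lysate protein binding.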 The note with it: COS7 hTOR1A mutant lysate, 635 nm fluorescence, higher = more signal.
For assay [10], the system named is Sonic hedgehog protein (Shh). Nature of the assay: small-molecule binders of Shh protein, primary screen, biochemical, small-molecule microarray, 635/667 nm fluorescence (AID 1151).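 Also: Shh protein binding to compounds spotted on small-molecule microarray slides; score combines spot fluorescence intensity with signal-to-noise across triplicate slides.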 Conditions: small-molecule microarray binding, 635 nm fluorescence; higher = more signal.
Assay [11] in a line: E. coli DRC41 culture turbidity changes, primary screen, E. coli filamentation inducer project, strain DRC41, OD650, 48 h (AID 1152).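 Also: E. coli MC1000 strain DRC41 lacking acrAB efflux pump and sulA.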 The note with it: E. coli DRC41 (acrAB sulA), higher = more signal, called active from +8 up or from −8 down.
The nature of assay [12]: small-molecule binders of probe aLefty1, primary screen, biochemical, small-molecule microarray, 635/667 nm fluorescence (AID 1153).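 Also: score merges spot fluorescence with signal-to-noise ratio from the scanned slide images.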 The note with it: higher = more signal.
A short description of assay [13]: PSAC antagonists in infected red cells, primary screen, cell-based, P. falciparum Indochina, OD700, 1 h (AID 1154). The note with it: P. falciparum Indochina infected RBC osmotic lysis, higher = more signal, called active from +8 up or from −8 down.
Assay [14] is described as follows: PSAC antagonists in infected red cells, primary screen, cell-based, P. falciparum Indochina, OD700, 2 h (AID 1155).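 Also: lysis reports solute entry through the parasite surface anion channel PSAC; channel blockers reduce lysis of infected cells.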 Conditions: P. falciparum Indochina infected erythrocytes, osmotic lysis OD700; higher = more signal, called active from +8 up or from −8 down.
Assay [15] can be described thus: osmotic lysis modulators in infected erythrocytes, primary screen, PSAC antagonist project, cell-based, P. falciparum Indochina, OD700, 3 h (AID 1156). Conditions: higher = more signal, called active from +8 up or from −8 down.
The nature of assay [16]: PSAC antagonists in infected red cells, primary screen, cell-based, P. falciparum Indochina, OD700, 18 h (AID 1157). The note with it: P. falciparum Indochina infected erythrocytes, osmotic lysis OD700, 18 h; higher = more signal, called active from +8 up or from −8 down.
Assay [17] in a line: modulators of S6 phosphorylation in cells, primary screen, cell-based, A549, cytoblot, luminescence, serum-stimulated (AID 1158).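 Also: serum-stimulated A549 lung adenocarcinoma cells; signal is phosphorylated S6 detected by cytoblot immunostaining with HRP secondary.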 The note with it: A549 phospho-S6 cytoblot, 5 h, higher = more signal.
For assay [18], the target named is NADPH oxidase 2 (Homo sapiens) (UniProt P04839). Nature of the assay: NOX2-dependent H2O2 signal modulators, primary screen, NOX inhibitor project, cell-based, HEK293-NOX2, PMA-stimulated, Amplex Red fluorescence (AID 1159). Also: test concentration not given here. The note with it: 45 min, higher = more signal, called active from +8 up or from −8 down.
Assay [19] deals with NADPH oxidase 4 (Homo sapiens) (UniProt Q9NPH5). Nature of the assay: NOX4-dependent H2O2 signal modulators, primary screen, NOX inhibitor project, cell-based, HEK293-NOX4, tetracycline-induced, Amplex Red fluorescence (AID 1160). Conditions: 45 min, higher = more signal, called active from +8 up or from −8 down.
In assay [20] the target is NADPH oxidase 5 (Homo sapiens) (UniProt Q96PH1). Nature of the assay: NOX5-dependent H2O2 signal modulators, primary screen, NOX inhibitor project, cell-based, HEK293-NOX5, Amplex Red fluorescence (AID 1161). Conditions: HEK293-NOX5, ionomycin, 45 min, higher = more signal.
Chain of NADPH oxidase 5 (Homo sapiens) (Q96PH1 whole entry, looked up): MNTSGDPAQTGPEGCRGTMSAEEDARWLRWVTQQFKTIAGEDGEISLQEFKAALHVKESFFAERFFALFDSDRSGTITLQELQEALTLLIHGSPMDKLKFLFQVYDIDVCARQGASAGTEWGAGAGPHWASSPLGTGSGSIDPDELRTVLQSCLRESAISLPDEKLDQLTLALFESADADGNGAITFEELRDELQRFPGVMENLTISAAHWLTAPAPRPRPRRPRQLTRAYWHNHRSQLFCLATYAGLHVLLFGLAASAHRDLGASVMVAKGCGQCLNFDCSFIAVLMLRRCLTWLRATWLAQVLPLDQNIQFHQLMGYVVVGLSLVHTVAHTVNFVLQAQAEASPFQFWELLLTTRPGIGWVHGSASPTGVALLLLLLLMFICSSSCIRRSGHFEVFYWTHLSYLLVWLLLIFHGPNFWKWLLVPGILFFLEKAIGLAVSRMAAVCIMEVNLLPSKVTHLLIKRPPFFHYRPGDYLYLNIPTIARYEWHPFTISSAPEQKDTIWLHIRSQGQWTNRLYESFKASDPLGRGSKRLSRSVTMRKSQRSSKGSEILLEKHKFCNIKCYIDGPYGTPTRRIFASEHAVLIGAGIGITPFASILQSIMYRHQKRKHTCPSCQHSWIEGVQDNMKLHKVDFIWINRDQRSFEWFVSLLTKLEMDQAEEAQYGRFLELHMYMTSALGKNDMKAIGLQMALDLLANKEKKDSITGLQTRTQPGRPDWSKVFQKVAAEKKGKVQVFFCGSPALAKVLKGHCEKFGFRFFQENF

Chain of NADPH oxidase 2 (Homo sapiens) (P04839 whole entry, looked up): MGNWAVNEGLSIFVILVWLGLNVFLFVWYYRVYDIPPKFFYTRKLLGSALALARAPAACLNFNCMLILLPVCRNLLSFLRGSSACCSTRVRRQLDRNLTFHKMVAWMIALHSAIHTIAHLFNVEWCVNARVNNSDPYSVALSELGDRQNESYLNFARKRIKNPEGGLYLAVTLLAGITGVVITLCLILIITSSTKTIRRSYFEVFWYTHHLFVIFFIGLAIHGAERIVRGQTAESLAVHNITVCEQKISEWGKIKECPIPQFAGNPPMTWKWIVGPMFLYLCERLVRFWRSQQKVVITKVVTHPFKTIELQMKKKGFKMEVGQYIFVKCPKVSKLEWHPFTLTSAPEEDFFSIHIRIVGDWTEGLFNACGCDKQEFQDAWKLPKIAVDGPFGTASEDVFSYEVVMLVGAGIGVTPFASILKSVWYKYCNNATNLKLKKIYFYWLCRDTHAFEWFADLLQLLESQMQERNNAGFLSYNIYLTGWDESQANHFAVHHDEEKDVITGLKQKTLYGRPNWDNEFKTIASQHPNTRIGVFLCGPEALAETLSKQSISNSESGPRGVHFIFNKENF
Chain of Torsin-1A (Homo sapiens) (O14656 whole entry, looked up): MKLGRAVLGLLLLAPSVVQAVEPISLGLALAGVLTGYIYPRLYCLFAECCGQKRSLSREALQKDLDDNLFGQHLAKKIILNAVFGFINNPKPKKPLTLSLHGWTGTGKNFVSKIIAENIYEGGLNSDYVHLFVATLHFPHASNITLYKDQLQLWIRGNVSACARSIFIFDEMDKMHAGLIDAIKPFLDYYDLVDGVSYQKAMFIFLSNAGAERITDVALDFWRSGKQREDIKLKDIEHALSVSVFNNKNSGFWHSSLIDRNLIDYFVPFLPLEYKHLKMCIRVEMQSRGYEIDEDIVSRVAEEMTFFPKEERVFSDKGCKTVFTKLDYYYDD
Chain of NADPH oxidase 4 (Homo sapiens) (Q9NPH5 whole entry, looked up): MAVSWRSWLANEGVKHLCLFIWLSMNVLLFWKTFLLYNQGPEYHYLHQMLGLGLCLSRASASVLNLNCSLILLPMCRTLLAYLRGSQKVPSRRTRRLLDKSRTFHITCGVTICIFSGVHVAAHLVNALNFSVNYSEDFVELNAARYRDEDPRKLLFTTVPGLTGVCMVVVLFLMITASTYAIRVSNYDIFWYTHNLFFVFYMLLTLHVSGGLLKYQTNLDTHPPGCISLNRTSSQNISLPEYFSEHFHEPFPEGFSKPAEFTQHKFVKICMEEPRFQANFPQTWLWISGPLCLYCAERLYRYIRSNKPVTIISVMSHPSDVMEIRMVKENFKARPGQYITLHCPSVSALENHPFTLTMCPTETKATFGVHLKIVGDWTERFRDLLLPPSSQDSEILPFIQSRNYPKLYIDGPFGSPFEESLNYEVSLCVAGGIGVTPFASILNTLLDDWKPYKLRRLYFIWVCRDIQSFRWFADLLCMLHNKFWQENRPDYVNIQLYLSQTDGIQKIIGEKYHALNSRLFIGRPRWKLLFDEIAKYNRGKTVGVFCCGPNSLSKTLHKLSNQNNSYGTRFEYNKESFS
Chain of Streptavidin (Streptomyces avidinii) (P22629 whole entry, looked up): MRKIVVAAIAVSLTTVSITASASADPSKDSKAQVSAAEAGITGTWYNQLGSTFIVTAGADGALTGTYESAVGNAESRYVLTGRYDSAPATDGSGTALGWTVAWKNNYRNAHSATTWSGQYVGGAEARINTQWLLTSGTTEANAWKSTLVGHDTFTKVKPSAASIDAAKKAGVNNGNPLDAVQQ

Regarding `CC1CC/C=C\[C@H]2OC34C=CCN(C(C)(C)C)C(=O)[C@H]3N(C(CO)C(C)C)C(=O)[C@@H]4C2C(=O)O1` (stereo not given in full), the composite z-score in assay [1] is 0.0295; in [6] it was -0.324; in [7] it was -0.128; in assay [8], 0.0733; in assay [9], 0.931; in [10], 0.774. Besides, the composite z-score in assay [12] is -0.142. Moreover, the z-score in assay [2] is 0.0336 (inactive); in assay [3], 1.4 (inactive); in assay [4], -0.354 (inactive); in assay [5], 0.46 (inactive); in assay [11] it was -0.281 (inactive); in assay [13], 0.462 (inactive). In addition, the z-score was 0.451 (inactive) in assay [14]; 0.44 (inactive) in assay [15]; 0.404 (inactive) in assay [16]; -0.248 in assay [17]; 1.31 (inactive) in assay [18]; -0.568 (inactive) in [19]. For the same molecule, the z-score in assay [20] turned out to be 2.34.

For the molecule `COc1ccc(C(=O)Nc2cccc(CN3C(=O)[C@@]4(O[C@@H](CC(=O)N(CCO)Cc5ccccc5)[C@H]([Si](C)(C)c5ccc(OC)cc5)[C@H]4C)c4ccccc43)c2)cc1`, the composite z-score in [1] is -0.198; in [6] it was -0.503; in assay [7], -0.101; in [8], 0.479; in [9], 1.16; in [10] it was 1.51. Besides, in [12], the composite z-score was -0.443. In addition, the z-score in [2] was -4.44 (inactive); in assay [3], -0.244 (inactive); in [4], 3.3 (inactive); in assay [5], -0.76 (inactive); in assay [11] it was 1.23 (inactive); in assay [13], 12.3 (active). For the same molecule, the z-score in [14] was 0.833 (inactive); in assay [15], -0.39 (inactive); in assay [16], -1.31 (inactive); in [17], 1.58; in assay [18] it was 0.306 (inactive); in [19] it was 0.56 (inactive). For the same molecule, the z-score in assay [20] worked out at 2.08.

As for `COCCCNC(=O)[C@@]1(Sc2ccc(C)cc2)CC(=O)N(C(C)C)[C@@H]1c1ccc(CO)cc1I`, the composite z-score is -0.0469 in [1]; -0.671 in assay [6]; -0.0762 in assay [7]; 0.154 in assay [8]; 1.18 in assay [9]; -0.005 in assay [10]. In assay [12], this molecule had a composite z-score of 0.0445. For the same molecule, the z-score in assay [2] is -4.86 (inactive); in [3], -0.96 (inactive); in assay [4], 0.0655 (inactive); in assay [5], 1.35 (inactive); in assay [11], -0.158 (inactive); in [13], 6.72 (inactive). The z-score in assay [14] was -0.602 (inactive); in assay [15], 0.349 (inactive); in [16], -1.49 (inactive); in assay [17], 1.61; in assay [18], 1.77 (inactive); in assay [19], -1.47 (inactive). Also, in [20], the z-score was -0.854.

In the case of `CN(C)C(=O)[C@@]1(Cc2ccccc2N=[N+]=[N-])N=C(c2ccc(OCCCO)cc2)O[C@H]1c1ccccc1`, the composite z-score in assay [1] is 0.797; in assay [6], 1.84; in assay [7] it was 0.841; in assay [8] it was 0.106; in assay [9] it was 0.401; in assay [10] it was -0.361. In [12], this molecule returned a composite z-score of 0.465. Further, the z-score in [2] is -4.41 (inactive); in [3], -1.63 (inactive); in assay [4] it was 0.872 (inactive); in assay [5] it was 0.361 (inactive); in assay [11] it was -0.369 (inactive); in [13], 25.7 (active). The z-score in [14] was 12.4 (active); in assay [15] it was 2.85 (inactive); in assay [16], 1.94 (inactive); in [17], -0.482; in assay [18] it was -3.93 (inactive); in assay [19], 0.711 (inactive). Moreover, the z-score in assay [20] is -2.45.

Regarding `COC(=O)[C@@]1(Cc2ccccc2)[C@H]2c3cc(C(=O)N4CCCC4)n(CCSCCO)c3C[C@H]2CN1C(=O)c1ccccc1`, the composite z-score is 0.554 in assay [1]; 1.15 in assay [6]; 0.545 in assay [7]; 0.424 in assay [8]; 0.989 in assay [9]; 0.0779 in assay [10]. Also, the composite z-score in [12] was found to be 0.597. In addition, the z-score was -1.17 (inactive) in assay [2]; 0.019 (inactive) in [3]; 0.387 (inactive) in [4]; 2.14 (inactive) in assay [5]; -1.88 (inactive) in assay [11]; 1.5 (inactive) in assay [13]. Moreover, the z-score is 0.636 (inactive) in assay [14]; 0.57 (inactive) in [15]; 0.691 (inactive) in assay [16]; -0.653 in [17]; 0.957 (inactive) in assay [18]; -0.446 (inactive) in assay [19]. The z-score in assay [20] is -0.987.

Consider `O=C1C2C=CC(C(O)c3cccc(O)c3)N(Nc3ccccc3)C2C(=O)N1c1ccccc1` (stereo not given), for which the composite z-score in assay [1] is -0.105; in assay [6], 0.318; in assay [7], -0.0645; in assay [8], -0.338; in assay [9], -0.283; in assay [10], -0.461. The molecule further came in with a composite z-score in assay [12] of 0.315. Moreover, the z-score was -2.93 (inactive) in assay [2]; -1.06 (inactive) in assay [3]; -0.14 (inactive) in assay [4]; 1.37 (inactive) in assay [5]; -1.09 (inactive) in [11]; 6.48 (inactive) in [13]. Besides, the z-score in assay [14] was 0.214 (inactive); in [15], 0.185 (inactive); in assay [16], 0.115 (inactive); in [17], 0.109; in [18] it was -3.44 (inactive); in [19], -6.62 (inactive). The z-score in assay [20] is -6.85.

Take `CN1C(=O)C2C(C1=O)C1C=C(CCCO)C2C(C2CC2)N1Cc1cc2c(cc1Br)OCO2` (stereo not given): the composite z-score in assay [1] stood at 0.0949; in [6], 0.838; in assay [7] it was 0.0569; in assay [8], 1.2; in assay [9], 1.5; in [10] it was 0.265. For the same molecule, the composite z-score in assay [12] is 0.0041. The z-score in assay [2] was -1.57 (inactive); in assay [3], -0.0766 (inactive); in assay [4], 1.26 (inactive); in assay [5], 2.6 (inactive); in assay [11], -0.541 (inactive); in assay [13] it was 3.48 (inactive). Besides, the z-score in assay [14] is 0.68 (inactive); in [15] it was 0.3 (inactive); in assay [16] it was 0.307 (inactive); in assay [17], -0.188; in assay [18] it was -0.84 (inactive); in [19], -0.389 (inactive). Besides, the z-score in [20] is -0.349.

Turning to `COC(=O)[C@@]1(Cc2ccccc2)[C@H]2c3cc(C(=O)N(C)C)n(CCn4cc([N+](=O)[O-])nc4C)c3C[C@H]2CN1C(=O)c1ccccc1`, the composite z-score was 0.192 in assay [1]; 0.287 in [6]; -0.147 in [7]; 0.614 in [8]; 0.464 in assay [9]; 0.383 in assay [10]. The molecule further came in with a composite z-score in assay [12] of 0.0249. Further, the z-score is -0.65 (inactive) in assay [2]; 0.331 (inactive) in assay [3]; -0.379 (inactive) in [4]; 1.45 (inactive) in [5]; -0.566 (inactive) in [11]; -0.25 (inactive) in assay [13]. Moreover, the z-score in assay [14] was -0.949 (inactive); in [15], -0.513 (inactive); in [16], -0.956 (inactive); in [17] it was 1.18; in assay [18] it was 0.635 (inactive); in assay [19], 1.24 (inactive). In addition, the z-score in assay [20] was -1.65.
